Measured values taken from ChEMBL document CHEMBL3988442, “University of Dundee, Small-Polar-MMV Screening Library” (2021).

Each compound was assayed against T1, Tyrosyl-tRNA synthetase, putative (Trypanosoma cruzi (strain CL Brener)) (UniProt Q4DSP6) (assay: Trypanosoma cruzi tyrosyl tRNA synthetase (TcYRS) SOP). Settings: 30 µM.
T1 sequence (whole entry): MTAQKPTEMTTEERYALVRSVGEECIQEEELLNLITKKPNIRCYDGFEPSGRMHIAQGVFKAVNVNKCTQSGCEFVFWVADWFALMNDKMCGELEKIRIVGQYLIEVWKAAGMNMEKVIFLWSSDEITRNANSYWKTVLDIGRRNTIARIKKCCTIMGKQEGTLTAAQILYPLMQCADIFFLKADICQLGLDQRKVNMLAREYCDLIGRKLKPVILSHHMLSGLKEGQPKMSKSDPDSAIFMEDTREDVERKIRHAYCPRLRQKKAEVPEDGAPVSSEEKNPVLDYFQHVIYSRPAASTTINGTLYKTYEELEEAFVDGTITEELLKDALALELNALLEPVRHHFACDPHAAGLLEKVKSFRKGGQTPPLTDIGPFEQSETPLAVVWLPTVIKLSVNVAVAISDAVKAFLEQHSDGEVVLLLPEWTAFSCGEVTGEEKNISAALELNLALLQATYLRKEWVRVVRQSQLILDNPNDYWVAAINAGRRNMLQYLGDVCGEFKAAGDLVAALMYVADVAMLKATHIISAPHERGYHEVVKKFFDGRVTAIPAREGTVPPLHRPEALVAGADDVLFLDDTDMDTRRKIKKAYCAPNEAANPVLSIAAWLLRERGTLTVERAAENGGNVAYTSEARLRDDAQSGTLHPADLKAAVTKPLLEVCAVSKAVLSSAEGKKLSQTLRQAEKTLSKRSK
Format: functional
Parameters: scale not given: direction of the effect not stated beside the values

| SMILES | Percent Effect |
| --- | --- |
| CC(C)COC(C)C(=O)NCc1ccc(OC(C)C)nc1 (stereo not given) | 25.9% |
| CCc1n[nH]c(C2CN(CCc3cccs3)CCO2)n1 (stereo not given) | 17.7% |
| CC(=O)N1CCCC(c2ccc(Nc3nc(C)cc(C)n3)cn2)C1 (stereo not given) | 14.1% |
| CN(CC1(O)CCCN(CCC2CCCCC2)C1=O)C1CCOCC1 (stereo not given) | 13.6% |
| Cc1noc(C2CCC3(CCN(C(=O)c4c(C)noc4C)CC3)O2)n1 (stereo not given) | 11.1% |
| COc1ncccc1NC(=O)N1CCC(CNC(C)=O)CC1 | 13.6% |
| CN1CCN(CCCNC(=O)c2cc(Cl)c3c(c2)OCO3)CC1 | 15.4% |
| O=C(NS(=O)(=O)c1ccc2c(c1)OCCO2)c1ccc(Br)cc1F | -15.2% |
| CCN1CCC(CNC(=O)C2(c3cccc(C)c3)CC2)C1 (stereo not given) | 15.2% |
| CC(C)N(C)Cc1cnc2n1CCN(CCc1ccccc1)C2 | 8.54% |
| CNc1nc2c(c(C(=O)N3CCCC3)n1)CN(Cc1nccn1C)CC2 | 8.64% |
| Cc1ccc(-n2nnc(CC(=O)N3CCSCC3)c2C)cc1 | 21% |
| Cc1nc(CN2CCCC(N(C)Cc3nnsc3Cl)C2)no1 (stereo not given) | 7.06% |
| Cc1nc(-c2ccccc2)sc1C(=O)NCCNc1ncccn1 | 11.1% |
| Cc1cc(=O)n(CC(=O)NCCC(C)C)c(-c2cccc(Cl)c2)n1 | 13.6% |
| CCn1ccnc1CN(C)C1CCCN(CCc2ccccc2)C1 (stereo not given) | 3.7% |
| CCN1CCN(c2ncc(-c3cc(C)no3)c(-c3ccoc3C)n2)CC1 | 6.49% |
| COc1ccccc1CC(=O)N1CCC(NCc2c[nH]nc2C)CC1 | 23.2% |
| CN(Cc1cccc(F)c1)C1CCN(CCc2ccccn2)CC1 | 13.4% |
| CC(C)c1nc2n(n1)CC(NCc1nc(-c3cccnc3)no1)CC2 (stereo not given) | 11.8% |

| SMILES | Percent Effect |
| --- | --- |
| CCc1noc(C(C)N2CCN(Cc3nc(C)c(C)o3)CC2)n1 (stereo not given) | -7.32% |
| CCn1cnnc1C1CCN(C(=O)c2cnc3ccccc3n2)CC1 | 2.6% |
| CN(CC(=O)NCc1ccccn1)CC1CCCN1c1cccnn1 (stereo not given) | 1.22% |
| CC(C)(NCC(=O)NCCC#N)c1ccc2c(c1)OCCO2 | 23.5% |
| Cc1ccc(NC2CCN(C(=O)c3cccc(F)c3F)CC2)nn1 | 5.06% |
| Clc1ccccc1C1(c2ccnc(-c3ncccn3)n2)CCNCC1 | 18.5% |
| O=C1CC(c2ccncc2)c2c(c(C(=O)O)cn2-c2ccc(F)cc2)N1 (stereo not given) | 15.4% |
| O=C(NCCC(=O)N1CCCc2ccccc21)c1c(O)cc(F)cc1F | -49.4% |
| CNC(=O)N1C[C@H]2CC[C@@]3(N=C(c4ccccc4)NC3=O)[C@H]2C1 | 11.1% |
| Cc1cc(CN(C)C2CCCN(Cc3noc(C4CC4)n3)C2)no1 (stereo not given) | 3.7% |
| C=C1c2ccccc2C(=O)N1CCC(=O)N1CCNC(=O)C1 | 17.1% |
| CCOC(=O)CCNC(=O)N1CCN(c2nc3ccccc3n2C)CC1 | 16.7% |
| CNc1cc(N2CCCC2CNCc2c[nH]nc2C(C)(C)C)ncn1 (stereo not given) | 6.1% |
| COCC1c2c(cnn2CC2CC2)CCN1Cc1nccs1 (stereo not given) | 20% |
| CCc1nnc2n1CCN(C(=O)c1csc(-c3cnn(C)c3)n1)C2 | 7.69% |
| Cn1ncc2c1CCCC2NCc1cc(Br)cs1 (stereo not given) | 11.8% |
| CCC(C)c1noc(C2CCN(C(=O)c3cccs3)CC2)n1 (stereo not given) | 11.1% |
| CCn1cnnc1CNC(=O)NC(C)C(C)C (stereo not given) | 7.32% |
| O=C(CC1CCCC1)N1CCCC(c2n[nH]c3nccnc23)C1 (stereo not given) | 16.9% |
| Fc1ccc2[nH]c(C3CCCN3CCc3ccccn3)nc2c1 (stereo not given) | 23.5% |

The compounds below were run against Chromo domain-containing protein 1 (Saccharomyces cerevisiae (strain ATCC 204508 / S288c) (Baker's yeast)) (UniProt P32657) (assay: ScCHD-1 Enzyme Inhibition Assay). Settings: 30 µM.
Format: functional
Parameters: scale not given: direction of the effect not stated beside the values

Sequence of Chromo domain-containing protein 1 (Saccharomyces cerevisiae (strain ATCC 204508 / S288c) (Baker's yeast)) (P32657 whole entry, the tested form may be a part): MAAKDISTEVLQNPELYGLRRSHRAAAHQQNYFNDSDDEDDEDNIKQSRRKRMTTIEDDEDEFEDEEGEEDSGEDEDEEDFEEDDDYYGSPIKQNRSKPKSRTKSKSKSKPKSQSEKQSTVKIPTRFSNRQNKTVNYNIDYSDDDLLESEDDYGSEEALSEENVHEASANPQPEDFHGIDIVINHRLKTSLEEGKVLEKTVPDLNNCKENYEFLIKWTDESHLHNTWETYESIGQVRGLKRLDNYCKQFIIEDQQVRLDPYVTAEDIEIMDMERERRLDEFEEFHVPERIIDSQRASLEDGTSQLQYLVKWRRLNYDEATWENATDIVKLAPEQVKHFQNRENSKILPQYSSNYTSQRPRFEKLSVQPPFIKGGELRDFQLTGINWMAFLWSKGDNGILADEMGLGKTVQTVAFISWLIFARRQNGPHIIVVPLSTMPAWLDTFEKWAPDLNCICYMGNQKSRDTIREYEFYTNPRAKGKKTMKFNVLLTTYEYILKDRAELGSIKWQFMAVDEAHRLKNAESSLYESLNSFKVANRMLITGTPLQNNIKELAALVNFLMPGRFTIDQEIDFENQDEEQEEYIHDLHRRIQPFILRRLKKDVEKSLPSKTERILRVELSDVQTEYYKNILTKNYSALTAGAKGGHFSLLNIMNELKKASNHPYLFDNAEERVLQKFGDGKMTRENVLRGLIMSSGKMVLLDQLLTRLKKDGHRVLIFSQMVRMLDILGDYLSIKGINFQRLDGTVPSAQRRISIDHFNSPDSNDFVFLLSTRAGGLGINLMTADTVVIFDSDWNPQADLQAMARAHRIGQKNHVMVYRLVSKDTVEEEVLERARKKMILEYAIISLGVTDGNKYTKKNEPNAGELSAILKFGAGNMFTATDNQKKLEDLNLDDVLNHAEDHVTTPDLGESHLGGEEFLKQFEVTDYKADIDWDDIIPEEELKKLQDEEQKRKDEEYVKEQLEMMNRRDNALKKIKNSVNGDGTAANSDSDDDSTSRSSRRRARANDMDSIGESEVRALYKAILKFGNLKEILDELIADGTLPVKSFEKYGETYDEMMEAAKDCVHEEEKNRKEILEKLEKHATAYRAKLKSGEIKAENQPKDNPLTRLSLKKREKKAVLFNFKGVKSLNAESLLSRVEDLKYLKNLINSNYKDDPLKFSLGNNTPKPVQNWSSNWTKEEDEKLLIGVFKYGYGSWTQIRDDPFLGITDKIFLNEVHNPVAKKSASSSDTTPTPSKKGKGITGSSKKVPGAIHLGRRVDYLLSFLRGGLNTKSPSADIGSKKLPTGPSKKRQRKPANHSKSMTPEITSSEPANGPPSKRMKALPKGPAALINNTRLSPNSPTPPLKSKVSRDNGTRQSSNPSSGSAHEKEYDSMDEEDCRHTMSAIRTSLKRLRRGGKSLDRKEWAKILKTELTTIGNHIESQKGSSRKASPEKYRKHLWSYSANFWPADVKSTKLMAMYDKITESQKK

| SMILES | Percent Effect |
| --- | --- |
| CC(C)COC(C)C(=O)NCc1ccc(OC(C)C)nc1 (stereo not given) | -24.5% |
| CCc1n[nH]c(C2CN(CCc3cccs3)CCO2)n1 (stereo not given) | -43.9% |
| CC(=O)N1CCCC(c2ccc(Nc3nc(C)cc(C)n3)cn2)C1 (stereo not given) | -7.25% |
| CN(CC1(O)CCCN(CCC2CCCCC2)C1=O)C1CCOCC1 (stereo not given) | -3.45% |
| Cc1noc(C2CCC3(CCN(C(=O)c4c(C)noc4C)CC3)O2)n1 (stereo not given) | -1.92% |
| COc1ncccc1NC(=O)N1CCC(CNC(C)=O)CC1 | -8% |
| CN1CCN(CCCNC(=O)c2cc(Cl)c3c(c2)OCO3)CC1 | -2.83% |
| O=C(NS(=O)(=O)c1ccc2c(c1)OCCO2)c1ccc(Br)cc1F | -10.5% |
| CCN1CCC(CNC(=O)C2(c3cccc(C)c3)CC2)C1 (stereo not given) | -11.4% |
| CC(C)N(C)Cc1cnc2n1CCN(CCc1ccccc1)C2 | 0.182% |
| CNc1nc2c(c(C(=O)N3CCCC3)n1)CN(Cc1nccn1C)CC2 | -2.56% |
| Cc1ccc(-n2nnc(CC(=O)N3CCSCC3)c2C)cc1 | -9.71% |
| Cc1nc(CN2CCCC(N(C)Cc3nnsc3Cl)C2)no1 (stereo not given) | -13.5% |
| Cc1nc(-c2ccccc2)sc1C(=O)NCCNc1ncccn1 | 5.7% |
| Cc1cc(=O)n(CC(=O)NCCC(C)C)c(-c2cccc(Cl)c2)n1 | 5.24% |
| CCn1ccnc1CN(C)C1CCCN(CCc2ccccc2)C1 (stereo not given) | 2.42% |
| CCN1CCN(c2ncc(-c3cc(C)no3)c(-c3ccoc3C)n2)CC1 | -24.9% |
| COc1ccccc1CC(=O)N1CCC(NCc2c[nH]nc2C)CC1 | -6.91% |
| CN(Cc1cccc(F)c1)C1CCN(CCc2ccccn2)CC1 | -4.09% |
| CC(C)c1nc2n(n1)CC(NCc1nc(-c3cccnc3)no1)CC2 (stereo not given) | -23.3% |

| SMILES | Percent Effect |
| --- | --- |
| CCc1noc(C(C)N2CCN(Cc3nc(C)c(C)o3)CC2)n1 (stereo not given) | 2.3% |
| CCn1cnnc1C1CCN(C(=O)c2cnc3ccccc3n2)CC1 | 1.06% |
| CN(CC(=O)NCc1ccccn1)CC1CCCN1c1cccnn1 (stereo not given) | -0.357% |
| CC(C)(NCC(=O)NCCC#N)c1ccc2c(c1)OCCO2 | -9.99% |
| Cc1ccc(NC2CCN(C(=O)c3cccc(F)c3F)CC2)nn1 | -24.5% |
| Clc1ccccc1C1(c2ccnc(-c3ncccn3)n2)CCNCC1 | -0.785% |
| O=C1CC(c2ccncc2)c2c(c(C(=O)O)cn2-c2ccc(F)cc2)N1 (stereo not given) | -5.97% |
| O=C(NCCC(=O)N1CCCc2ccccc21)c1c(O)cc(F)cc1F | -16.6% |
| CNC(=O)N1C[C@H]2CC[C@@]3(N=C(c4ccccc4)NC3=O)[C@H]2C1 | -1.88% |
| Cc1cc(CN(C)C2CCCN(Cc3noc(C4CC4)n3)C2)no1 (stereo not given) | -9.14% |
| C=C1c2ccccc2C(=O)N1CCC(=O)N1CCNC(=O)C1 | -3.42% |
| CCOC(=O)CCNC(=O)N1CCN(c2nc3ccccc3n2C)CC1 | -7.17% |
| CNc1cc(N2CCCC2CNCc2c[nH]nc2C(C)(C)C)ncn1 (stereo not given) | 0.0939% |
| COCC1c2c(cnn2CC2CC2)CCN1Cc1nccs1 (stereo not given) | -6.08% |
| CCc1nnc2n1CCN(C(=O)c1csc(-c3cnn(C)c3)n1)C2 | -5.68% |
| Cn1ncc2c1CCCC2NCc1cc(Br)cs1 (stereo not given) | -8.68% |
| CCC(C)c1noc(C2CCN(C(=O)c3cccs3)CC2)n1 (stereo not given) | -1.15% |
| CCn1cnnc1CNC(=O)NC(C)C(C)C (stereo not given) | -1.46% |
| O=C(CC1CCCC1)N1CCCC(c2n[nH]c3nccnc23)C1 (stereo not given) | -9.36% |
| Fc1ccc2[nH]c(C3CCCN3CCc3ccccn3)nc2c1 (stereo not given) | 2.89% |
